# Screens: PubChem BioAssay, National Center for Advancing Translational Sciences (NCATS)
# HCV inh = qHTS Assay for Inhibitors of Hepatitis C Virus (HCV) | Huh7.5.1 HCVcc-Cre infection, luciferase reporter, 44 h | Potency, µM (series often up to 41.8 µM), for the others: at the highest dose activity change, negative = inhibition, most hits filed as inhibitors | 340,000 compounds, 3.4% hits | AID 651820, 2012
#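 Compounds are dispensed onto cells plated 4 h earlier at 1,000 per well, with HCVcc-Cre virus (about 0.5 moi) added next. Following 44 h of culture, luminescent signal is measured for 15 sec after 15 min with substrate at room temperature.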
# AMA1-RON2 inh = qHTS for Inhibitors of AMA1-RON; Towards Development of Antimalarial Drug Lead: Primary Screen; AID 720542, 2013; 360,000 compounds, 0.2% hits; AlphaScreen AMA1-biotinylated RON2 peptide binding; Potency, µM (highest dose often 58.2 µM), for inactives: top-dose activity change, negative = inhibition, usual class: inhibitors; Plasmodium falciparum AMA1 (3D7) - RON2 peptide interaction;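 further: 0% = vehicle wells and -100% = peptide control; nearly all actives have a fitted effect of over 45% in size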
#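 AMA1 (3D7) with his tag at 25 nM final met compounds first, then biotinylated RON2 peptide at 25 nM; detection used donor plus acceptor beads, 10 µg/mL apiece, read by AlphaScreen after 30 min at room temperature.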
# Pf growth 48h = Primary qHTS for delayed death inhibitors of the malarial parasite plastid, 48 hour incubation. Potency, µM (series often up to 28.7 µM), inactives show at the top dose activity change, negative = inhibition, actives largely listed as inhibitors. AID 504832, 2011. P. falciparum luciferase growth in erythrocytes, 48 h. 310,000 compounds, 5.9% hits
#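 Luminescence readout; reporter = integrated firefly luciferase in P. falciparum. RBC culture at 2% hematocrit, 0.1% parasitemia final, 37 C/5% CO2; decreased signal taken as growth inhibition.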
# Pf growth 96h = Primary qHTS for delayed death inhibitors of the malarial parasite plastid, 96 hour incubation. P. falciparum luciferase reporter growth, 96 h. Potency, µM (titrated, usually from 28.7 µM), inactives show top-dose activity change, negative = inhibition, most hits filed as inhibitors. 320,000 compounds, 6.9% hits
#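 Plates of compound plus infected erythrocytes (2% hematocrit, 0.05% parasitemia final) incubate 96 hours, 37 C, 5% CO2. Detection reagent added; reduced luminescence from the parasites' luciferase reporter flags inhibition.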
# Numbers without * were called inactive; i = inactive; ? = inconclusive; . = not tested or not shown; [ ] = remark or other dose. The list is not random: actives were taken first. Their share in the collection is about 11%. The call rests on the fitted dose curve; in most records, active means well fitted curve in the direction sought with a large enough effect; inconclusive means small, poorly fitted or top-dose-only effect, or another doubt; inactive means no such curve, though single readings can be large; an effect the other way counts as inactive or inconclusive. Unless noted, on the % scale 0 is the no-effect control and ±100 the full control effect; potency means the concentration at half of the fitted maximal effect.
SMILES,HCV inh,AMA1-RON2 inh,Pf growth 48h,Pf growth 96h
C[C@H]1COC(=O)[C@H](Cc2ccc(F)cc2)C/C=C\C[C@@H](CC(=O)N(CCO)Cc2ccccc2)C(=O)N1,-24%,14%,.,.
CN1CCc2c(sc(NC(=O)c3cc(Cl)sc3Cl)c2C(N)=O)C1,13µM*,8%,?,?
COc1cccc(CN2CCN(Cc3ccc(O)cc3)CC2CCO)c1 (centres undefined),-8%,5%,9%,-7%
O=C(Nc1ccc(F)cc1)c1cc(S(=O)(=O)N2CCOCC2)cs1,-28%,-12%,28%,12µM*
OC(c1ccc(Cl)c(Cl)c1)c1ncc(-c2ccccc2Cl)[nH]1 (centres undefined),.,-11%,.,.
CCN(C(=O)COC(=O)c1cccc(-n2cnnn2)c1)C1CCCCC1,14%,-19%,i,64%
COc1cccc(C(=O)N2CCN(Cc3ccccc3Br)CC2)c1,10%,?,25%,?
Cc1ncc([N+](=O)[O-])n1CCOC(=O)NC(NCc1ccccc1Cl)C(Cl)(Cl)Cl (centres undefined),9%,19%,?,?
CN(Cc1ccccc1)Cc1nc2c([nH]1)c(=O)[nH]c(=O)n2C,9%,81%,22%,10µM*
Cc1cccc(NC(=O)c2cc(S(=O)(=O)N(C)c3ccc(F)cc3)ccc2Cl)n1,-28%,-1%,0.33µM*,0.37µM*
O=C(NCc1ccccc1)C(c1ccc(-c2ccccc2)cc1)N1CCN(CCN2CCOCC2)CC1 (centres undefined),.,-12%,.,.
CCOc1cc(C)c(Cl)cc1S(=O)(=O)N1CCCC1,-20%,-2%,-16%,0.93µM*
Cc1cccc(C)c1-n1c(C)cc(/C=N/NC(=O)c2ccncc2)c1C,15%,0%,?,?
Cc1ccc2[nH]c(=O)c(CN(CCCN(C)C)C(=O)Nc3ccc(Cl)cc3)cc2c1,10µM*,2%,-16%,.
CCc1cccc(NS(=O)(=O)c2csc(C(N)=O)c2)c1,?,5%,0%[0.00184 µM],-15%
O=C(NCc1ccc2c(c1)OCO2)C1CCCN1S(=O)(=O)c1ccc(F)cc1 (centres undefined),15%,0%,2.3µM*,34%
Cc1ccc(S(=O)(=O)N2CCN(C(=O)c3cc4c(C)nn(-c5ccccc5C)c4s3)CC2)cc1,?,-8%,4.7µM*,3.3µM*
O=C1[C@@H]2[C@@H]3C[C@@H]([C@H]4ON=C(c5ccc(Cl)cc5)[C@@H]34)[C@@H]2C(=O)N1C1CCCCC1,?,-5%,25%,10µM*
O=C(N/N=C/c1cccn1-c1cccc(C(=O)O)c1)Nc1ccccc1,6%,8%,7%,-20%
Cc1ccc(COC(=O)c2cc(S(=O)(=O)N3CCOCC3)ccc2C)cc1,?,12%,9.3µM*,13µM*
COc1cccc(N2CCN(c3c4c(nc5ncnn35)CCC4)CC2)c1,?,-5%,?,13µM*
Cc1cc(C)n(-c2ccc(C(=O)N3CCC(CO)(Cc4ccccc4)CC3)cc2)n1,20%,-9%,?,?
O=C(CSc1ccc(-c2ccco2)nn1)c1cccc([N+](=O)[O-])c1,-25%,53%,?,13µM*
O=C(COc1ccc(Cl)cc1)Nc1cccc(S(=O)(=O)NCc2ccco2)c1,32µM*,3%,-30%,-22%
CS(=O)(=O)N(CC(=O)NCCC1=CCCCC1)c1ccc2c(c1)OCO2,14%,-7%,4.1µM*,-5%
SMILES,HCV inh,AMA1-RON2 inh,Pf growth 48h,Pf growth 96h
O=C(CSc1nc2ccccc2c(=O)[nH]1)c1cccs1,4%,-1%,-3%,?
Cc1cccc(NC(=O)CSc2nnc(NC(=O)CN3CCCCC3)s2)c1,2%,.,10%,-9%
CCOC(=O)c1c(NC(=O)CCN2C(=O)c3ccccc3C2=O)sc(C(=O)OC(C)C)c1C,?,-1%,2%,?
COc1ccc(-c2nnc(SCc3cc(C)ccc3C)n2N)cc1,-15%,-2%,-17%,1%
O=C(NCc1ccccc1)/C(=C/c1ccco1)NC(=O)c1ccco1,4%,-23%,?,-2%
Cc1ccc(C(=O)C=CC=Cc2ccccc2)cc1,.,5%,.,.
COC(=O)C(NC(=O)COc1ccccc1)(Nc1nc2c(s1)CCCC2)C(F)(F)F (centres undefined),1%,3%,?,10µM*
COc1ccc(/C=C(\C#N)C(=O)OCC(=O)Nc2ccc(C(C)(C)C)cc2)cc1,2%,-2%,23%,25%
COC(=O)c1cc(-c2ccccc2)sc1N,2µM*,i,.,166%
Cc1ccccc1-n1c(C)nnc1SCC(=O)N(C)C1CCS(=O)(=O)C1 (centres undefined),26%,-1%,37%,30%
CCCCOc1ccc(C(=O)NCc2ccccn2)cc1,?,57%,-1%,.
CC(C)Nc1nc(NCCO)nc2ccccc12,.,-5%,.,.
COc1ccc(NC(=S)N2CCCN(Cc3cc(C)ccc3C)C2)cc1,-30%,25%,10µM*,?
CC(C)C(C)(C#N)NC(=O)CSc1nc2scc(-c3ccc(F)cc3)c2c(=O)n1Cc1ccccc1 (centres undefined),-17%,15%,9.3µM*,4.7µM*
COCCCN(C(=O)c1ccco1)c1nc(-c2ccc(OC)cc2)cs1,?,?,-25%,?
Cc1c(Cl)cccc1NC(=O)CSc1nncn1-c1cccnc1,5%,16%,0%,?
O=C(O)CCn1c(SCCOc2ccccc2)nc2ccccc21,18%,-3%,17%,12µM*
COC(=O)CC1=C(C(=O)OC)[C@@H](c2ccccc2[N+](=O)[O-])C(C#N)=C(N)O1,17%,11%,-2%,?
CN1CCC(=C2c3ccccc3Sc3ccccc32)CC1,10µM*,-9%,4.3µM*,?
N#Cc1ccc(S(=O)(=O)N2CCC(C(=O)N3CCN(Cc4ccc5c(c4)OCO5)CC3)CC2)cc1,10µM*,8%,?,?
CC(C)C[C@H](NC(=O)c1[nH]cnc1C(=O)N[C@H](C)c1ccccc1)C(=O)OCc1ccccc1,-11%,101%,?,?
Cc1ccc(NS(=O)(=O)c2c(C)[nH]c(C)c2C(=O)N2CCCCC2)c(Br)c1,30%,-10%,0%,11%
O=C(N/N=C/c1c(O)n(Cc2ccccc2)c(=O)c2ccccc12)c1cccnc1,-8%,47%,?,15µM*
CCOCCCN1C(=O)CN(C2CCCCCC2)C(=O)C1c1ccc(OC)cc1 (centres undefined),1%,-8%,?,0.83µM*
Cc1ccccc1CSc1ccc(S(=O)(=O)N2CCCC2)cn1,?,-2%,.,.
CN(C)CC(CCCCC(CN(C)C)C(=O)c1ccccc1)C(=O)c1ccccc1 (centres undefined),8.9µM*,-10%,?,?
CCCCNc1c(-c2cccc(SC3CCCCC3)c2)nc2ccc(Cl)cn12,-4%,11%,10µM*,?
